Only some compounds are listed: those with a hit (about 2.8% of all), similar ones and a draw of the others.
Shn3 3UTR inh: reduction of Shn3 3'UTR firefly luciferase signal, primary screen, Schnurri-3 inhibitor project, cell-based, Clone20 osteoblasts, set 2 | Clone20 osteoblast Shn3 3'UTR firefly luciferase, 24 h | inhibition, % at 12.5 µM | 360,000 compounds, 0.52% hits;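 active = mean inhibition of at least 75% with every replicate also reaching 75%; inconclusive = mean inhibition at least 75% but some replicate below; inactive = mean inhibition below 75%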;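 also: 0% = median of neutral control wells and 100% = pilot-screen positive control compound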
LMP1 NFkB inh: EBV LMP1-driven NF-kappaB luciferase reporter inhibitors, primary screen, cell-based, luminescence, single point. LMP1-induced NF-kappaB luciferase reporter cells. inhibition, % at 12.5 µM. 350,000 compounds, 0.69% hits; in the data active = inhibition above about 41%; inconclusive = no clear call, values can overlap the other calls;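 also: 0% = neutral control wells and 100% = reference inhibitor control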
PAX8 reporter: inhibitors of PAX8-driven TPO luciferase reporter, primary screen, RMG-I cells, single concentration; SteadyGlo, 24 h; inhibition, % at 12.6 µM; 360,000 compounds, 1.2% hits; AID 652154, 2013;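 active = mean replicate inhibition at least 60% with every replicate also reaching 60%; inconclusive = only one of the two criteria is met; inactive = mean below 60% and not all replicates reaching 60%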;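 also: luciferase light reporting Pax8 driven TPO promoter activity; plate controls were median of neutral control wells for no effect and mitoxantrone controls for full effect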
N-glyco inh: increase of ERlucT glycosylation luciferase signal, primary screen, N-linked glycosylation inhibitor project, D54 ERlucT cells, luminescence, set 2; reporter increase, % at 12.5 µM; D54 ERlucT glycosylation luciferase reporter, 24 h; percent of 100 nM tunicamycin response; 360,000 compounds, 0.23% hits;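 active = mean luciferase reporter signal, scaled so untreated is 0 and the glycosylation-blocking control 100, at or above a set limit in every replicate; inconclusive = mean reaches the limit but not every replicate does; inactive = mean below the limit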;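 also: luciferase carries N-glycosylation sites so blocking glycosylation raises the light; 0% = median of neutral control wells and 100% = median of 100 nM tunicamycin wells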
NSD2 HMT inh: NSD2 histone methyltransferase inhibitors, primary screen, biochemical, AlphaScreen, single concentration, set 2. 310,000 compounds, 0.54% hits. inhibition, % at 12.5 µM. Histone-lysine N-methyltransferase NSD2 (Homo sapiens), O96028. NSD2 peptide methylation, 120 min; in the data active = inhibition above about 50%
Target sequence (O96028 whole entry, looked up): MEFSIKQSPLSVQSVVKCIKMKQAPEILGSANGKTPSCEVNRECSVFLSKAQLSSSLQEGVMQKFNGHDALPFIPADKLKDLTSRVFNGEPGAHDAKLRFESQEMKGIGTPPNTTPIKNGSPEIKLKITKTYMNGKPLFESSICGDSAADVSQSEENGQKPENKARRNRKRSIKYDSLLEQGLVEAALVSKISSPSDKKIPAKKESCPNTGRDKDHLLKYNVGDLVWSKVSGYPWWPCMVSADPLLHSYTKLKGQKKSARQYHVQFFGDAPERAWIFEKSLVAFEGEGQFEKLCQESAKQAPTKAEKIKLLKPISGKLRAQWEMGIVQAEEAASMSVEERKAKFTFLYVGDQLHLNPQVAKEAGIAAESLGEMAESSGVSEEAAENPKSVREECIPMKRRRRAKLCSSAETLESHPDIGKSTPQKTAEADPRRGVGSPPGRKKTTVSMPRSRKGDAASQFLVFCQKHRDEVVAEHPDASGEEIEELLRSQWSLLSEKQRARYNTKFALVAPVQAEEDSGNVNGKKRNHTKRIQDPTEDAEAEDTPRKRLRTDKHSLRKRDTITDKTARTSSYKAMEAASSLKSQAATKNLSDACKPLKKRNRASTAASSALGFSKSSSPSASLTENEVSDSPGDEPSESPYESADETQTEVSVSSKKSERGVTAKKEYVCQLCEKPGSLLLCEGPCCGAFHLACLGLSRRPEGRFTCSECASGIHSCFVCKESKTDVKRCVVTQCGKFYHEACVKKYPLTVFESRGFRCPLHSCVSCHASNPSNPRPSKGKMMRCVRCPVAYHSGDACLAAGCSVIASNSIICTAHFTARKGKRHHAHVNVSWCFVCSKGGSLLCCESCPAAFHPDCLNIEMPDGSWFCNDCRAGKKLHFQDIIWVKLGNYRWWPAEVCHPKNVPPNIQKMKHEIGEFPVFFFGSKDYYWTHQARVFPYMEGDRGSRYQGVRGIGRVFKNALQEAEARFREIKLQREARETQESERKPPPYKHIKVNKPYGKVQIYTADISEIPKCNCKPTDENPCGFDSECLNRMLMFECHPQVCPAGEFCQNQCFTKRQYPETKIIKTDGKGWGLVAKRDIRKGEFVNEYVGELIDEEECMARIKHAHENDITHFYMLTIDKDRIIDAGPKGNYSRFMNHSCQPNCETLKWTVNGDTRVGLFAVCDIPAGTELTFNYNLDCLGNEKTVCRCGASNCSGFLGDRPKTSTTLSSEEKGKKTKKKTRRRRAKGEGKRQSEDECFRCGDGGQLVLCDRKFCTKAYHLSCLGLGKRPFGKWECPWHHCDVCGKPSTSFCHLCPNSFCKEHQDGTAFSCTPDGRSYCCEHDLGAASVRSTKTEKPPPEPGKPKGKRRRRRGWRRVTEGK
Env fusion inh: inhibitors of HIV-1 Env-driven cell-cell fusion, primary screen, HeLa-JRFL effector, CEM21 target cells, luciferase. inhibition, % at 12.3 µM. 360,000 compounds, 1.1% hits. AID 651610, 2012;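 active = mean replicate inhibition score of at least 50 and every replicate individually at or above 50; inconclusive = only one of the two criteria met; inactive = mean below 50 and not all replicates reaching 50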;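 also: 0% = plate neutral controls and 100% = maraviroc near 300 nM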
Active calls of the source: *; u = inconclusive; x = not tested or not shown; [ ] = remark or other dose.

SMILES	Shn3 3UTR inh	LMP1 NFkB inh	PAX8 reporter	N-glyco inh	NSD2 HMT inh	Env fusion inh
Cc1noc(C)c1S(=O)(=O)Nc1ccc2c(c1)C(=O)N([C@H](C)CO)C[C@@H](C)[C@@H](CN(C)S(C)(=O)=O)OCCCC[C@H](C)O2	x	x	x	x	x	7[16.7 µM]
COc1ccc(CN(C)C[C@@H]2OCCCC[C@@H](C)Oc3ccc(NC(=O)NC(C)C)cc3C(=O)N([C@@H](C)CO)C[C@@H]2C)cc1	x	x	-8	x	x	-10[16.7 µM]
O=C(Nc1ccc2c(c1)[C@@H]1C[C@@H](CC(=O)N3CCc4ccccc4C3)O[C@H](CO)[C@@H]1O2)NC1CCCC1	x	x	20	x	x	1[16.7 µM]
COc1cc(CNCCc2ccc(S(N)(=O)=O)cc2)ccc1OCc1ccc(Cl)cc1	45	-4	x	-8	-1	x
Cc1cc(C=O)c(C)n1-c1ccc(N2CCCCC2)c([N+](=O)[O-])c1	39	27	x	-4	65*	x
CC(C)(C)n1nnnc1C(c1ccc(C(F)(F)F)cc1)N(Cc1ccccc1)Cc1ccco1 (stereo not drawn)	88*	-8	x	-9	-1	x
CCN(CC)S(=O)(=O)c1ccc(C)c(NC(=S)N2CCN(C/C=C/c3ccccc3)CC2)c1	88*	26	25	-2	0	14
Nc1nc(CCl)nc(Nc2ccccc2)n1	9	-14	88*	4	1	2
COc1ccc(CN2C(=O)[C@@H]3[C@H]4C(=O)O[C@H](c5ccccc5)[C@@H](C)N(C)C(=O)CC/C=C/[C@H]4O[C@@]34C=CCN(Cc3ccccc3)C(=O)[C@@H]24)cc1	x	x	19	x	x	10[16.7 µM]
Cc1ccc(Nc2nc(N)nc(CCl)n2)c(C)c1	-109	33	106*	-5	6	42
Cc1ccc(OCC(=O)c2cc(C)n(-c3ccccc3)c2C)c([N+](=O)[O-])n1	49	66*	4	-15	5	67*
CCC1(OC(=O)CN(C)C)C(=O)OCc2c1cc1n(c2=O)Cc2cc3c(N)cccc3nc2-1 (stereo not drawn)	-6	76*	x	-8	6	x
C[C@@H]1CN([C@H](C)CO)C(=O)c2c(c3ccccc3n2C)-c2ccccc2CO[C@H]1CN(C)C(=O)Nc1ccnc(N2CCOCC2)c1	x	x	-12	x	x	x
Cc1ccc(C(=O)c2nc(C(=O)NCCO)nc3ccccc23)cc1	-15	-4	15	5	x	6
O=C(C[C@H]1CC[C@@H](NC(=O)c2ccccn2)[C@H](CO)O1)NCc1cc(F)cc(F)c1	x	x	1	x	x	16[16.7 µM]
C[C@H](CO)N1C[C@H](C)[C@H](CN(C)Cc2ccc(C(F)(F)F)cc2)Oc2ccc(NS(=O)(=O)c3cn(C)cn3)cc2C1=O	x	x	-8	x	x	-4[16.7 µM]
C=C[C@@H](C)N(Cc1ccc(OC)cc1)S(=O)(=O)N(Cc1ccccc1)[C@H](C=C)C(C)C	23	9	8	-5	x	89*
O=c1cnnc(N/N=C/c2ccc3c(c2)OCO3)[nH]1	13	-19	1	2	0	55*
CC(C)c1ccc(-c2csc3ncnc(N4CCN(C)CC4)c23)cc1	49	49*	2	-14	20	37
O=C(O)c1ccc(N/N=C/c2ccc(C(F)(F)F)cc2)cc1	21	44*	59	-20	4	50
O=C(C=Cc1ccccc1)c1c[nH]c2ccccc2c1=O	-24	-12	86*	-8	-1	-268
COc1cc(C(=O)NC(=S)N(CCc2ccccc2)CCc2ccccc2)cc(OC)c1OC	60	26	75*	7	0	34
O=C(/C=C/c1cccnc1)c1ccc(NC(=O)c2cccc(Br)c2)cc1	-1	-2	x	5	5	24
COc1ccc(F)cc1CSc1nnnn1-c1ccc(O)cc1	32	-6	25	-2	-4	26
COc1cccc(C(=O)N2CCN(C(=O)c3cccc4ccccc34)CC2)c1OC	7	8	x	-3	1	x
SMILES	Shn3 3UTR inh	LMP1 NFkB inh	PAX8 reporter	N-glyco inh	NSD2 HMT inh	Env fusion inh
COCc1c(C(=O)Nc2cccc(S(=O)(=O)N3CCCCC3)c2)oc2ccccc12	86*	2	x	-2	x	x
CC1CN(S(=O)(=O)c2ccc(C(=O)Nc3nc(-c4cc5ccccc5o4)cs3)cc2)CC(C)O1 (stereo not drawn)	87*	21	14	-6	2	38
O=C(CSc1nc2ccccc2n1S(=O)(=O)c1cccc([N+](=O)[O-])c1)NCCc1ccccc1	-12	1	1	1	-1	73*
C[C@H]1CCCCO[C@H](CN(C)Cc2ccc3c(c2)OCO3)[C@@H](C)CN([C@@H](C)CO)C(=O)c2cc(NC(=O)Cc3ccccc3)ccc2O1	x	x	-2	x	x	12[16.7 µM]
Cc1ccc(Oc2nc3c(c(=O)n(Cc4ccccc4F)c(=O)n3C)n2C)cc1	62	-1	x	-8	1	56*
O=C1C(=O)N(c2nccs2)C(c2ccccc2F)/C1=C(\O)c1ccc2c(c1)OCCO2 (stereo not drawn)	8	16	54	-3	4	59*
COc1ccc(NC(=O)CSc2ccc3ccccc3c2)cc1S(=O)(=O)N1CCCCC1	15	10	36	-4	-4	56*
Oc1ccccc1N=Nc1ccccc1O	69	67*	15	-9	21	41
CNc1nc2c(c(=O)n(C)c(=O)n2C)n1Cc1ccccc1	64	13	x	1	-2	69*
Cc1ccc(NS(=O)(=O)c2ccccc2F)cc1S(=O)(=O)N1CCCCC1	-23	4	13	2	-2	x
COc1ccc(CNCCC(c2ccc(OC(C)C)cc2)C(C)C)cc1OC (stereo not drawn)	76	-27	x	-2	8	77*
CCOC(=O)C1(Cc2ccc(OC)cc2)CCN(C(=O)CN2CCOC2=O)CC1	-20	-5	-18	1	-3	-11
CNC(=O)C[C@@H]1CC[C@H]2[C@@H](COC[C@H](O)CN2Cc2ccc(Cl)c(Cl)c2)O1	x	x	-10	x	x	14[16.7 µM]
Cc1ccccc1-c1cnc2c(c1)C(=O)N([C@@H](C)CO)C[C@@H](C)[C@@H](CN(C)Cc1cncnc1)O2	x	x	-10	x	x	-14[16.7 µM]
CCOc1cc(/C=C/c2cccc[n+]2C)ccc1O	-8	-24	-23	-1	13	-7
COc1cccc(NC(=O)Nc2ccc3c(c2)C(=O)N(C)[C@@H]2CC[C@@H](CC(=O)NCCc4ccccc4)O[C@@H]2CO3)c1	x	x	5	x	x	u
CCOc1cc(C=C(C(=O)OC)C(=O)OC)ccc1OCc1ccc([N+](=O)[O-])cc1	96*	10	x	5	0	x
O=C(C[C@@H]1C[C@@H]2c3cc(NC(=O)C4CCOCC4)ccc3O[C@@H]2[C@@H](CO)O1)NCc1ccccc1	x	x	1	x	x	46[16.7 µM]
CCOc1cccc(C(c2c(C)n(C)n(-c3ccccc3)c2=O)c2c(C)n(C)n(-c3ccccc3)c2=O)c1OC	3	1	24	3	-1	-155
Cc1nc2sc(C(c3ccco3)N3CCC(Cc4ccccc4)CC3)c(O)n2n1 (stereo not drawn)	-19	-7	26	-2	x	82*

Screening data from PubChem BioAssay.
